High-throughput results deposited in PubChem by National Center for Advancing Translational Sciences (NCATS).
Only some compounds are listed: those with a hit (about 9% of all), similar ones and a draw of the others.
LMNA splice mod = modulators of lamin A splicing; HeLa LMNA splicing GFP/RFP minigene ratio, 48 h; Potency, µM (series often up to 46.1 µM), for inactives: at the top dose ratio change, negative = inhibition, hits mostly inhibitors; 200,000 compounds, 0.01% hits; active = well fitted inhibition curve with a large enough effect in the signal ratio, with a control signal flat, not every such curve was filed as active; inconclusive = small, poorly fitted or top-dose-only effect, or effect the other way, or a change in a side signal; the % refers to the signal ratio; note: % is set by controls: 0 for no effect and ±100 for the full control effect
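S3 HeLa cells stably expressing lamin A-EGFP splicing minigene plus DsRed2, 600 cells/well, 48 h compound exposure at 37C. Laser-scanning cytometry; analysed as GFP (500-530 nm)/RFP (575-640 nm) total intensity ratio; 0.5% DMSO vehicle.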
HPGD inh = HPGD (human) dehydrogenase inhibition; P15428; purified HPGD, NADH fluorescence kinetic, PGE2 substrate; Potency, µM, for inactives: at the top dose activity change, negative = inhibition, most hits filed as inhibitors; 150,000 compounds, 4.3% hits; AID 894; active = well fitted inhibition curve with a large enough effect, not every such curve was filed as active; inconclusive = small, poorly fitted or top-dose-only effect, or another doubt; inactive = no such curve, though single readings can be large or run the other way; note: % is set by controls: 0 for no effect and ±100 for the full control effect
Target sequence (P15428 whole entry, looked up): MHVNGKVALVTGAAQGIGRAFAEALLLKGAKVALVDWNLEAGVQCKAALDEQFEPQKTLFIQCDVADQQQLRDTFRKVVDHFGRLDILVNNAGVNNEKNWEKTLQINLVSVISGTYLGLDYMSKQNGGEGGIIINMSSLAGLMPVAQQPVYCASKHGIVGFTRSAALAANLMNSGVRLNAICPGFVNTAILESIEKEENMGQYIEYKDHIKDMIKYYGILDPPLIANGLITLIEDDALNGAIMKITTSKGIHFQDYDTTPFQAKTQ
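NADH formation kinetics: reaction with 30 uM PGE2 and 1 mM NAD+ (final), 20 nM enzyme, Tris-HCl pH 8 with Tween 20, after 15 min compound preincubation at room temperature. Fluorescence change, last versus first of five reads.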
Luc counter = counter-screen: inhibitors of Kinase-Glo firefly luciferase. Q27757. Kinase-Glo luciferase, ATP luminescence, 8 min. Potency, µM (doses to about 38.3 µM), for the others: at the highest dose activity change, negative = inhibition, most hits filed as inhibitors. 200,000 compounds, 0.28% hits; note: % is set by controls: 0 for no effect and ±100 for the full control effect; nearly all actives have a fitted effect of over 60% in size
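Inhibition of Kinase-Glo luciferase light generation was assessed at 10 uM ATP in pH 7.2 imidazole buffer, with luminescence measured after eight minutes at ambient temperature.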
HTT aggregate = reduces HttQ103-GFP aggregates in PC12 cells; PC12 HttQ103-GFP aggregates, Acumen cytometry, 40 h; Potency, µM (highest dose often 46.1 µM), for inactives: at the highest dose activity change, negative = inhibition, actives largely listed as inhibitors; 220,000 compounds, 1.1% hits; AID 1688; note: % is set by controls: 0 for no effect and ±100 for the full control effect; nearly all actives have a fitted effect of over 60% in size
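Inducible Q103 Huntingtin exon 1–GFP PC12 line, 1500 cells/well in phenol red free DMEM with 5% equine and 5% calf serum. Tebufenozide 100 nM induced expression; compounds titrated; aggregates quantified by cytometry.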
HTT cytoprotect = protects HTT-Q103 PC12 cells, measured by ATP. AID 1471. Potency, µM (highest dose often 56.4 µM), for the others: cytoprotection (ATP increase), actives largely listed as activators. PC12 HTT-Q103 induced, cytoprotection, ATP luminescence, 40 h. 230,000 compounds, 0.14% hits; note: % of control where 0% means no effect; nearly all actives have a fitted effect of over 45% in size
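Readout: ATPlite luminescence (ATP level). Model: stable PC12, inducible Htt exon1 Q103-GFP. Inducer: tebufenozide, 100 nM final. Compounds: dose series. No G418 in medium.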
ALDH1A1 inh = inhibitors of human aldehyde dehydrogenase 1A1 | 220,000 compounds, 7.3% hits | AID 1030 | Potency, µM (series often up to 75.3 µM), inactives show at the top dose activity, negative = inhibition, hits mostly inhibitors | P00352 | Purified ALDH1A1, NADH fluorescence, propionaldehyde substrate; active = well fitted inhibition curve with a large enough effect, not every such curve was filed as active; inconclusive = small, poorly fitted or top-dose-only effect, or another doubt; inactive = no such curve, though single readings can be large or run the other way;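 note: plate controls were no enzyme wells and a reference inhibitor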
Target sequence (P00352 whole entry, looked up): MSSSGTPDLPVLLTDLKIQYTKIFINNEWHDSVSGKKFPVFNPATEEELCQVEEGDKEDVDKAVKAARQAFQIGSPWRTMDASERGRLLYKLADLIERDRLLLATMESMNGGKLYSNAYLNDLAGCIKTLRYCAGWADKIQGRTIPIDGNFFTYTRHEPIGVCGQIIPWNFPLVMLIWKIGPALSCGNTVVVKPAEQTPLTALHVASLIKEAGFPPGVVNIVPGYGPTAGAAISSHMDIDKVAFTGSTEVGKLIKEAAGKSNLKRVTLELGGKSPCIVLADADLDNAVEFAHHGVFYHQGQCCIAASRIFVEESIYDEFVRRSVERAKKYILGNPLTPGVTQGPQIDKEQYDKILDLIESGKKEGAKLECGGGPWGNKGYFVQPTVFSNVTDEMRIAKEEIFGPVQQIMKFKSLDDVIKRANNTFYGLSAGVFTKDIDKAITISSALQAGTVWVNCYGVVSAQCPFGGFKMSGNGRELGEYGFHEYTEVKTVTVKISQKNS
* hit, by the source's call; ? = inconclusive; . = not tested or not shown; [ ] = remark or other dose. Unless noted, calls come from the whole dose curve; as a rule, active = well fitted curve in the direction sought with a large enough effect; inconclusive = small, poorly fitted or top-dose-only effect, or another doubt; inactive = no such curve, though single readings can be large; an effect the other way counts as inactive or inconclusive. Potency is the fitted concentration of half-maximal effect.

SMILES	LMNA splice mod	HPGD inh	Luc counter	HTT aggregate	HTT cytoprotect	ALDH1A1 inh
COc1ccc(C(=O)NC(=S)N(Cc2ccccc2)Cc2ccccc2)cc1	-23%	-16%	-2%	10µM*	12%	?
O=C(NCc1ccco1)c1ccc2c(=O)n(-c3ccccc3)c(=S)[nH]c2c1	-1%	-3%	-2%	9%	-8%	0.22µM*
CCN(CC)CCNc1nc(-c2cccs2)c(CC(=O)O)s1	1%[9.22 µM]	.	0%	5%	9%	20µM*
Cc1nc(-c2ccccc2)sc1C(=O)/C=C/c1ccc(Cl)cc1	?	-11%	-1%	-3%	-12%	3.2µM*
COc1ccc(/C=C/C(=O)Nc2ccccc2C(F)(F)F)cc1OC	-7%	.	.	10%	1%	7%
CN(C)CC(=O)c1c(N)n(Cc2ccccc2)c(=O)n(C)c1=O	-25%[46 µM]	.	1%	-1%	-32%	10%
CCN(CC(=O)Nc1ccc2c(c1)OCCO2)Cc1cc(=O)n2ccsc2n1	.	.	3%	25%	-29%	20µM*
CC(=O)c1ccc(NS(=O)(=O)c2ccc(CC(C)C)cc2)cc1	?	?	3%	-2%[9.22 µM]	20%	6.3µM*
Fc1ccccc1CSc1nnc(-c2ccccc2)o1	12%	10µM*	-3%	1%	-36%	-13%
CCOC(=O)c1sc(=S)n(-c2ccccc2)c1SC	4%	-22%	0%	-10%	0%	-10%
COc1ccc(CN2C(=O)NC(C)(c3ccc(C)cc3)C2=O)cc1F (configuration not stated)	-16%[46 µM]	.	0%	12%	-6%	0.35µM*
O=C(NC(Cc1ccccc1)c1nc2ccccc2[nH]1)C1CC(=O)N(c2ccc3c(c2)OCCO3)C1 (configuration not stated)	0%	-13%	-7%	-20%	0%	10µM*
Cc1cccc(C)c1N(CC(=O)Nc1cccc(N(C)S(C)(=O)=O)c1)S(C)(=O)=O	8%	-14%	3%	4%	-20%[10 µM]	22µM*
Cc1ccc(CN2CCN(Cc3cc(=O)c4ccccc4[nH]3)CC2CCO)o1 (configuration not stated)	.	.	-1%	7%[9.22 µM]	10%[10 µM]	18µM*
COc1cc(NC(=S)N2CCN(c3ccccn3)CC2)cc(OC)c1	-13%	.	.	8.9µM*	21%[10 µM]	-6%
NC(=O)C1CCN(CC(=O)NCc2ccccc2)CC1	18%	-1%	-1%	3%	-1%	-2%
Cc1ccc(-n2c(CNc3ccc(F)cc3)nnc2SCC(N)=O)cc1	?	.	.	22µM*	-35%	-2%
CCC(=O)C1=C(O)C(c2cccc(Oc3ccccc3)c2)CCC1=O (configuration not stated)	-17%[46 µM]	.	0%	10µM*	-6%	-11%
CCOC(=O)c1c(NC(=O)Cn2cnc([N+](=O)[O-])n2)sc2c1CCC(C)C2 (configuration not stated)	13%[0.0737 µM]	-4%	-4%	4%	2%	-2%
O=C(O)C12CC3CC(C1)CC(n1ncc(NCc4ccccc4)c(Cl)c1=O)(C3)C2	?	.	-1%	-15%	?	?
O=C(NC(=S)Nc1cc(-c2nc3ccccc3[nH]2)ccc1Cl)c1ccc2c(c1)OCO2	-12%	20µM*	-9%	-25%	.	8.9µM*
CN(C)c1cc2c(c(N(C)C)c1)C(=O)c1ccccc1C2=O	-13%	-17%	11µM*	-3%	-5%	0.71µM*
CCOc1ccccc1/C=C(\C#N)C(=O)Nc1cccc(C(=O)O)c1	.	.	.	12%[9.22 µM]	13%[10 µM]	.
O=C(OCC(F)(F)F)[C@H](O)[C@@H](O)C(=O)OCC(F)(F)F	.	-5%	3%	.	.	0%
Cc1ccc(S(=O)(=O)Nc2ccc3c(c2)nc2n3CCN(Cc3ccccc3)C2)cc1	-8%	-20%	3%	-6%	0%	?
SMILES	LMNA splice mod	HPGD inh	Luc counter	HTT aggregate	HTT cytoprotect	ALDH1A1 inh
N#CC(C#N)=Cc1ccc(OC(=O)c2ccccn2)cc1	-8%	-9%	-5%	18%	-21%[10 µM]	2µM*
NC(=O)CSc1nccn1Cc1ccc(Cl)cc1	11%[46 µM]	.	-1%	3%	20%[10 µM]	5%
Cn1c(=O)c2c(nc(OCc3ccccc3)n2C)n(C)c1=O	-6%	-1%	16%	-1%	-7%	-6%
O=C1CCCC(=O)C1=Cc1c[nH]c2ccccc12	?	22µM*	-1%	-7%	11%	?
CC(=O)/C=C(\C)Nc1ccccc1O	.	.	.	15%[9.22 µM]	2%[10 µM]	.
O=C(NCCC(c1ccccc1)c1ccco1)c1cccs1 (configuration not stated)	-4%[46 µM]	.	-7%	-3%	-9%	?
CN(C)c1ccc(CC(=O)c2nc3ccccc3s2)cc1	2%	-8%	-2%	-10%	-2%[10 µM]	7.1µM*
CCc1cccc(NC(=O)CN(C)S(=O)(=O)c2cccc3cccnc23)c1	.	.	.	2%[9.22 µM]	10%[10 µM]	.
CCOc1ccc2nc(/N=C/c3c(C)[nH]n(-c4ccccc4)c3=O)sc2c1	-10%	-26%	?	14%	-23%[10 µM]	?
OC1NC(=S)N(c2ccccc2)C1O (configuration not stated)	.	.	.	11%[9.22 µM]	4%[10 µM]	.
COC(=O)c1cc(-c2ccc(C)cc2)n[nH]1	-2%[46 µM]	.	-1%	15%[9.22 µM]	14%[10 µM]	-1%
COc1cccc(Nc2n[nH]c(=S)s2)c1	-15%	10µM*	-4%	26%	16%[10 µM]	3.5µM*
O=C(O)COc1c(-c2ccco2)oc2ccccc2c1=O	.	.	0%	13%	?	?
O=C(CSc1cn(Cc2ccccc2)c2ccccc12)NCc1ccc(F)cc1	15%	-8%	1%	-4%	.	7.9µM*
CCOc1ccc(N2C(=O)CC(NCCc3ccc(S(N)(=O)=O)cc3)C2=O)cc1 (configuration not stated)	5%	2%	0%	4%	-13%	?
CCOC(=O)C1CCN(C(=O)C2CC(=O)N(c3ccc(C)cc3)C2)CC1 (configuration not stated)	-2%	-7%	1%	2%	-18%	-7%
COc1ccc(C2NC(=S)N3C(c4ccc(OC)cc4)NC(=S)N23)cc1 (configuration not stated)	24%	?	2%	2%[9.22 µM]	18%	11µM*
Cc1ccc(-c2nnc(Nc3ccc4c(c3)OCO4)c3ccccc23)cc1S(=O)(=O)NC(C)C	5%	-3%	-1%	5%	11%[10 µM]	-10%
O=C(/C=C/c1cccc([N+](=O)[O-])c1)NCCSCc1ccc(Cl)cc1Cl	?	-8%	-2%	-3%	-3%[10 µM]	?
Cc1ccc(-c2nn(-c3ccccc3)cc2/C=C(\C#N)c2cccc(C#N)c2)o1	16%	-9%	4%	1%	3%[0.074 µM]	22µM*
CC(C)c1ccc(NC(=O)C2CC(=O)N=C(N)S2)cc1 (configuration not stated)	10%	-1%	-4%	3%	-6%	18µM*
CC1CCC(=NNC(=O)Cc2ccccc2)CC1 (configuration not stated)	16%	4%	-3%	-6%	-14%	?
